High-throughput results from PubChem BioAssay.
This is a sample that favours compounds with a hit; in the whole collection about 4% have one here.
Rv3671c inh = inhibitors of M. tuberculosis serine protease Rv3671c; 0.048% of 320,000 active; P9WHR9; AID 2606; inhibition, % at 5.96 µM; in the data active means inhibition above about 38%;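 further: extracellular domain of Rv3671c used as enzyme; 0% = enzyme with DMSO and 100% = no enzyme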
Target sequence (P9WHR9 whole entry, looked up, the tested form may be a part): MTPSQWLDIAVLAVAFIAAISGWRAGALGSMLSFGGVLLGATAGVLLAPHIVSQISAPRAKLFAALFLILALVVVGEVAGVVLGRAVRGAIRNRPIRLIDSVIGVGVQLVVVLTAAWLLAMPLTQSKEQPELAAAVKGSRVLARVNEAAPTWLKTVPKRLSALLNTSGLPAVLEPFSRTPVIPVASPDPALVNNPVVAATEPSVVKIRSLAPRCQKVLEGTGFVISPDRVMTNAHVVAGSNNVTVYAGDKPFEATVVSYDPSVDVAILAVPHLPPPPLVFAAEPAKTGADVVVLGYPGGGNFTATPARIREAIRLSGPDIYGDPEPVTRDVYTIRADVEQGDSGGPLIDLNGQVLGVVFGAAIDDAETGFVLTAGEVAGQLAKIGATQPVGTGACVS
Mtb UGM inh = Mtb UDP-galactopyranose mutase inhibition. P9WIQ1. purified UGM, fluorescence polarization probe displacement. inhibition, % at 10 µM. 0.06% of 320,000 active; in the data active means inhibition above about 10%, passing the limit was not always enough
RecA splice inh = Mtb RecA intein splicing inhibition; P9WHJ3; cell-free RecA intein splicing, fluorescence; inhibition, % (test concentration not listed); 0.75% of 290,000 active; in the data active means inhibition above about 30%;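 further: 0% = vehicle wells and 100% = reference inhibitor control wells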
Mtb betalactam = beta-lactam sensitization of Mtb H37Rv. M. tuberculosis H37Rv growth with meropenem, percent inhibition. inhibition, % at 25 µM. 0.27% of 330,000 active. AID 434955; call rule not given here;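 further: growth measured after seven days incubation then overnight dye step; 0% = bacteria only wells and 100% = bacteria with antibiotic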
GDH-TPI counter-1 = GDH-TPI coupled enzyme inhibition counter-screen. GDH-TPI coupled enzyme counterscreen, NADH absorbance. inhibition, % at 4.8 µM. 1.2% of 360,000 active. AID 588335; in the data active means inhibition above about 30%;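 further: 0% = DMSO wells and 100% = wells lacking the enzyme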
FBA Mtb inh = inhibits M. tuberculosis FBA enzyme. AID 588726. inhibition, % at 1 µM. P9WQA3. purified M. tuberculosis FBA, fluorescence read-out. 2.3% of 360,000 active;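 further: 0% = vehicle and 100% = reference inhibitor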
Mtb FBA confirm = Mtb FBA inhibition, confirmed. inhibition, % at 1 µM. 78% of 5,600 active. shares compounds with FBA Mtb inh. AID 651616. purified M. tuberculosis FBA, fluorescence read-out;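 further: 0% = vehicle wells and 100% = reference inhibitor wells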
GDH-TPI counter-2 = counter-screen for M. tuberculosis FBA inhibitors: GDH-TPI coupled enzyme inhibition; shares compounds with FBA Mtb inh; GDH-TPI coupled enzyme counterscreen, fluorescence; inhibition, % at 1 µM; 81% of 5,600 active; AID 652141; in the data active means inhibition above about 10%
Numbers without * were called inactive; ? = inconclusive; . = no result given; + = active, no number. Unless noted, no stated cut-off is given here; in the data, active means inhibition above about 27%; inactive means the rest.

SMILES	Rv3671c inh	Mtb UGM inh	RecA splice inh	Mtb betalactam	GDH-TPI counter-1	FBA Mtb inh	Mtb FBA confirm	GDH-TPI counter-2
C=CS(=O)(=O)c1sc(Cl)c(N2CCOCC2)c1[N+](=O)[O-]	.	.	6.6	.	4.6	1.0	.	.
Cc1cccc(NC(=S)N(CCCN(C)C)Cc2cc3cc4c(cc3[nH]c2=O)OCO4)c1	-1.7	-0.3	-0.7	-0.1	16.4	27.4*	7.6	-4.0
CCOC(=O)c1ccc(NC(=S)P(=O)(c2ccccc2)c2ccccc2)cc1	.	.	.	.	4.0	-3.2	.	.
O=[N+]([O-])/C=C1\C=CC=CN1Cc1ccc(Cl)cc1	2.2	-1.7	2.5	-0.2	13.1	-0.8	.	.
COc1cc(C2c3c(oc4ccccc4c3=O)C(=O)N2c2nccs2)ccc1O (configuration not stated)	3.4	-1.5	0.2	-2.0	19.6	-1.8	.	.
O=C(NCc1ccc(Cl)cc1)C(=O)NCC1OCCN1C(=O)c1ccc(Cl)cc1 (configuration not stated)	-0.7	2.4	0.4	32.9	-5.0	-9.2	.	.
Cc1ccc([C@H]2C(C(=O)O)=CC[C@@H](c3ccc(C)cc3)N2S(=O)(=O)c2ccc(C)cc2)cc1	-4.7	-2.6	.	0.9	12.5	1.7	.	.
O=C(Nc1ccccc1C(=O)Nc1nnc(C(F)(F)F)s1)c1ccccc1Cl	-46.7	-3.2	0.2	1.6	2.6	-1.1	.	.
CCSc1n[nH]c2nc3c(c(=O)n12)C1(CCCCC1)Cc1ccccc1-3	4.4	2.6	-14.4	0.1	15.2	4.7	.	.
CCOc1ccc2oc(C(=O)N(CCOC)c3c(N)n(CC(C)C)c(=O)[nH]c3=O)c(C)c2c1	5.9	1.0	.	1.3	3.5	0.5	.	.
O=C(c1cc2ccccc2[nH]1)N(Cc1cccnc1)CC1CCCN(C2CCCCC2)C1 (configuration not stated)	-3.0	0.1	2.4	68.8	-6.8	-0.9	.	.
CC(C)CN(C(=O)COC(=O)c1ccccc1NCc1ccco1)c1c(N)n(Cc2ccccc2)c(=O)[nH]c1=O	0.0	0.9	1.1	0.9	-0.7	30.5*	152.0*	122.6*
O=C(O)CCc1nn2c3ccccc3nc2n(CCN2CCCCC2)c1=O	-1.3	3.8	-3.2	-12.3	20.1	34.6*	117.4*	88.2*
COc1ccc2oc(C(=O)OC(C)C(=O)NC3(C#N)CCCCC3)c(C)c2c1 (configuration not stated)	7.5	-0.7	0.8	-4.2	-7.3	28.0*	39.0*	28.6*
COCc1ccc(C(=O)NC2CCCc3c2cnn3-c2ccc(C)c(C)c2)o1 (configuration not stated)	4.1	-0.1	5.9	?	-5.6	0.2	.	.
C[n+]1ccccc1/C=C/c1ccc(C#N)cc1	-1.8	-0.1	-0.3	3.0	19.5	0.8	.	.
CCOC(=O)Cc1c(C)nc2c(-c3ccccc3)c[nH]n2c1=O	2.3	-3.8	-0.3	90.1	18.8	85.5*	175.6*	172.5*
COc1cc(OC)cc(-c2c(-c3cccs3)c3cc(-c4ccc(OC)c(OC)c4)ccc3n2C)c1	3.1	1.7	.	18.0	18.7	32.5*	+	170.3*
CCOC(=O)C1CCCN(C(=O)c2cc(-c3ccco3)nc3ccccc23)C1 (configuration not stated)	-0.7	.	.	1.8	5.3	83.5*	+	157.3*
CN1CCN(Cc2c(O)ccc3c(-c4ccccc4)cc(=O)oc23)CC1	-1.6	-0.9	-44.8	?	10.6	3.2	.	.
O=C(CN1CCCC1)Nc1c2c(nc3ccccc13)N(Cc1ccccc1)CC2	0.9	2.1	1.5	3.4	9.0	30.6*	46.2*	34.4*
C(=C\c1ccccc1)/CN1CCN(C(c2cccc3ccccc23)c2nnnn2C2CCCC2)CC1 (configuration not stated)	.	.	.	.	.	-3.3	.	.
COc1cc(/C=C2\SC(=S)NC2=O)ccc1OS(=O)(=O)c1ccccc1	-16.9	-0.6	24.8	40.0	.	.	.	.
CSc1ccc(S(=O)(=O)N(CC(=O)NCc2ccccn2)c2ccc(C)cc2)cc1	-4.3	-1.7	3.9	-4.8	-2.7	76.9*	180.7*	141.2*
Cn1c(-c2ccccc2)c(CCO)c2ccccc21	-5.1	1.6	0.6	51.6	15.9	0.9	.	.
SMILES	Rv3671c inh	Mtb UGM inh	RecA splice inh	Mtb betalactam	GDH-TPI counter-1	FBA Mtb inh	Mtb FBA confirm	GDH-TPI counter-2
O=C(CN1CCOCC1)Nc1c2c(nc3ccccc13)N(Cc1ccccc1)CC2	-0.2	3.8	-3.6	-11.3	7.9	44.0*	60.2*	50.9*
Cc1csc2nc3cc(C(N)=O)ccc3c(=O)n12	-0.3	-0.1	-96.0	-6.0	11.4	71.6*	+	+
CCc1cc2c3c(c(=O)oc2cc1OC)CCCC3	3.6	-1.7	2.8	19.7	9.9	66.7*	76.8*	52.9*
Cc1cc(C)n2nc(NCc3ccccc3)nc2n1	1.1	0.1	-9.7	-7.5	6.5	54.7*	3.8	-5.2
CCn1c(-c2cccs2)nc2ccccc21	5.5	2.4	-0.4	63.8	2.2	57.7*	122.5*	108.1*
CC(=O)c1ccc(NC(=S)Nc2cccc3ccccc23)cc1	-17.4	0.1	4.9	-2.2	16.5	53.4*	75.6*	60.2*
Cc1cc(NC(=O)CCCC(=O)NCc2cccs2)no1	-4.3	0.3	.	6.6	-8.0	57.0*	87.9*	61.9*
CCOc1cc(-c2cc(-c3ccc(N)cc3)nc(N)c2C#N)ccc1O	3.6	2.7	-100.5	65.0	29.4	29.3*	51.9*	44.8*
COc1ccc(C(=O)N/C(=C/c2cccnc2)C(=O)N2CCN(C)CC2)cc1OC	-1.8	2.8	0.1	3.0	6.3	3.1	.	.
CCOC(=O)Cc1c(C)c2ccc(N(CC)CC)cc2oc1=O	-7.7	1.8	.	-1.7	9.2	93.0*	57.9*	51.0*
O=C(c1cc2c(=O)n3ccccc3nc2s1)N1CCc2ccccc2C1	-9.6	.	-30.7	2.9	.	.	.	.
CC(=O)Nc1sc(N/N=C/c2ccc(N(C)C)cc2)nc1-c1ccc(C)cc1	.	.	-1.9	.	39.9*	39.0*	131.7*	101.7*
O=C(N/N=C/c1ccc2cccc(OCc3ccccc3)c2n1)c1ccc(Br)cc1	-48.3	-0.2	-0.5	36.0	10.8	18.5	.	.
COc1ccc(CCn2c(=N)c(C(=O)NC3CCCCC3)cc3c(=O)n4ccccc4nc32)cc1	-4.6	-1.0	-1.9	20.0	7.8	3.3	.	.
COc1ccc2cc(C(=O)NCc3ccccc3)[nH]c2c1	.	1.1	-1.2	-2.1	-5.6	6.2	.	.
Cc1c(OCC(=O)NCCCN2CCCC2=O)ccc2c3c(c(=O)oc12)CCCC3	3.1	0.4	-1.3	-3.9	20.7	29.1*	+	+
CC(OC(=O)CCNS(=O)(=O)c1ccccc1)C(=O)Nc1ccc(S(=O)(=O)N2CCCCC2)cc1 (configuration not stated)	.	.	.	.	-3.9	0.4	.	.
O=C(COC(=O)c1ccc(OC(F)(F)F)cc1)NCCN1C(=O)CSC1=O	0.2	-1.6	.	-6.2	3.8	0.5	.	.
O=C(CSc1nc2nc(-c3cccs3)cc(C(F)(F)F)c2c(=O)[nH]1)Nc1c(F)c(F)c(F)c(F)c1F	-33.9	-0.5	4.9	-2.5	7.4	3.9	.	.
CCc1ccc(CN2C(=O)c3ccccc3C2C(=O)NC(C)CC)cc1 (configuration not stated)	-2.1	-5.6	0.4	1.8	5.5	104.5*	47.7*	44.4*
NN(Cc1ccccc1)C(=S)Nc1ccc(Cl)c(Cl)c1	-9.7	-0.8	13.8	82.0	1.1	-3.5	.	.
